High-throughput results from PubChem BioAssay.
Hits are enriched below; roughly 9.5% of the tested compounds scored in any of these assays.
Tau ThT inhib – qHTS for Inhibitors of Tau Fibril Formation, Thioflavin T Binding. Microtubule-associated protein tau (Homo sapiens), P10636. recombinant tau K18 P301L, heparin-induced fibrillization, ThT fluorescence. Potency, µM (top dose mostly 57.4 µM), inactives show at the top dose activity, negative = inhibition, hits mostly inhibitors. 270,000 tested, 2.1% active; further: nearly all actives have a fitted effect of over 55% in size
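K18 P301L tau (15 uM + 0.24 uM Alexa 594-tagged), heparin 20 uM, NaOAc pH 7, 6 h 37 C; ThT 30 uM, 1 h RT, ex 450/em 510 nm.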
Tau fibril FP – qHTS for Inhibitors of Tau Fibril Formation, Fluorescence Polarization | K18 P301L tau heparin fibrillization, Alexa594 FP, 6 h | Potency, µM (highest dose often 57.7 µM), for the others: at the top dose activity, negative = inhibition, most hits filed as inhibitors | 280,000 tested, 0.39% active | AID 1468, 2008; further: nearly all actives have a fitted effect of over 55% in size
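Human K18 P301L fragment (15 uM unlabeled plus 0.24 uM Alexa 594-labeled) in 100 mM sodium acetate pH 7 with compound, aggregation induced by 20 uM heparin for 6 hr at 37 C. ThT (30 uM) added for 1 hr, then Alexa 594 FP read.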
Tau fluor cs – Counterscreen qHTS for Inhibitors of Tau Fibril Formation, Fluorescence Polarization | tau K18 P301L (four-repeat tau fragment) Alexa594 fluorescence, heparin fibrillization | Potency, µM (series often up to 57.7 µM), for inactives: at the highest dose activity change, negative = decrease | 280,000 tested, 0.93% active; further: nearly all actives have a fitted effect of over 55% in size
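Human K18 P301L tau (15 uM unlabeled plus 0.24 uM Alexa 594-labeled, final) in 100 mM sodium acetate pH 7 was mixed with compound and 20 uM heparin and incubated 6 hr at 37 C.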
ALDH1A1 block – qHTS Assay for Inhibitors of Aldehyde Dehydrogenase 1 (ALDH1A1); Purified ALDH1A1, NADH fluorescence, propionaldehyde substrate; Potency, µM (series often up to 75.3 µM), without a hit: at the highest dose activity, negative = inhibition, usual class: inhibitors; 220,000 tested, 7.3% active; active means well fitted inhibition curve with a large enough effect, not every such curve was filed as active; inconclusive means small, poorly fitted or top-dose-only effect, or another doubt; inactive means no such curve, though single readings can be large or run the other way;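 further: plate controls were no enzyme wells and a reference inhibitor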
Target sequence (P00352 whole entry, looked up): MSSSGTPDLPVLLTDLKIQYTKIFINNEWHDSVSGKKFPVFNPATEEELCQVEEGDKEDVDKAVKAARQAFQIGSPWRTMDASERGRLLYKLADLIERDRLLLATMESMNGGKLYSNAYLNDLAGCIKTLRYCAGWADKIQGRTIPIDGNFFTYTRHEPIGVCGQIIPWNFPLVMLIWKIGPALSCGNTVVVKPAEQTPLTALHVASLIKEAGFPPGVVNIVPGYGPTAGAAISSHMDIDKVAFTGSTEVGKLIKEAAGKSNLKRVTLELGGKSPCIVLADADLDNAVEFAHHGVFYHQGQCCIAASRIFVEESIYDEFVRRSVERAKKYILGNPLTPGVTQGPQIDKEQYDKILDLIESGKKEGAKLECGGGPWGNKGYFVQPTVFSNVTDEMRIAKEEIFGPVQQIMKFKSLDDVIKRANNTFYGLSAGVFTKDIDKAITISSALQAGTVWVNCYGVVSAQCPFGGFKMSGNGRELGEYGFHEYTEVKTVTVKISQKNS
NPSR antagonist – qHTS Assay for Antagonists of the Neuropeptide S Receptor: cAMP Signal Transduction; CHO-NPSR cells, cAMP TR-FRET, antagonist mode; Potency, µM (highest dose often 38.3 µM), for inactives: at the highest dose activity change, negative = inhibition, actives largely listed as inhibitors; Q6W5P4; 220,000 tested, 1% active; further: nearly all actives have a fitted effect of over 50% in size
HPGD block – qHTS Assay for Inhibitors of HPGD (15-Hydroxyprostaglandin Dehydrogenase); 15-hydroxyprostaglandin dehydrogenase [NAD(+)] (Homo sapiens), P15428; purified HPGD, NADH fluorescence kinetic, PGE2 substrate; Potency, µM, for the others: top-dose activity change, negative = inhibition, hits mostly inhibitors; 150,000 tested, 4.3% active; active means well fitted inhibition curve with a large enough effect, not every such curve was filed as active; inconclusive means small, poorly fitted or top-dose-only effect, or another doubt; inactive means no such curve, though single readings can be large or run the other way
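NADH formation kinetics: reaction with 30 uM PGE2 and 1 mM NAD+ (final), 20 nM enzyme, Tris-HCl pH 8 with Tween 20, after 15 min compound preincubation at room temperature. Fluorescence change, last versus first of five reads.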
The depositor's hits bear a star; [ ] = remark or other dose. Unless noted, the call rests on the fitted dose curve; in most records, active means well fitted curve in the direction sought with a large enough effect; inconclusive means small, poorly fitted or top-dose-only effect, or another doubt; inactive means no such curve, though single readings can be large; an effect the other way counts as inactive or inconclusive. Unless noted, on the % scale 0 is the no-effect control and ±100 the full control effect; potency means the concentration at half of the fitted maximal effect.

Screening O=C(NCc1ccco1)c1csc(Nc2ccccc2Cl)n1 returned Tau ThT inhib -20%, Tau fibril FP 5%, Tau fluor cs -21%, ALDH1A1 block inconclusive, NPSR antagonist -7%[46.1 µM] and HPGD block 16µM*.
O=C(Nc1cc(S(=O)(=O)Nc2ccc(Cl)cc2)ccc1N1CCCCC1)c1ccc(F)cc1 was read as Tau ThT inhib 5%, Tau fibril FP inconclusive, Tau fluor cs -24%, ALDH1A1 block 28µM*, NPSR antagonist inconclusive and HPGD block inconclusive.
Screening CCOCCc1nn2c(=O)cc(COC(=O)COc3ccccc3Cl)nc2s1 returned Tau ThT inhib 9%, Tau fibril FP 11% and Tau fluor cs 11%.
Screening COc1cc(=O)n2c(-c3ccccc3)csc2n1 returned Tau ThT inhib -10%, Tau fibril FP 6%, Tau fluor cs 6%, ALDH1A1 block 1%, NPSR antagonist 0%[46.1 µM] and HPGD block -13%.
Cc1ccc(S(=O)(=O)Oc2ccc(/C=N/N=C3/NC(=O)C(CC(=O)O)S3)cc2)cc1 (stereo not given) was read as Tau ThT inhib -15%, Tau fibril FP 0%, Tau fluor cs 1%, ALDH1A1 block -13% and NPSR antagonist 3%.
CCn1cc(C(=O)NCCC2=CCCCC2)c(=O)c2cc(S(=O)(=O)N(C)C)ccc21 was read as Tau ThT inhib -5%, Tau fibril FP 0%, Tau fluor cs -18%, ALDH1A1 block inconclusive, NPSR antagonist -20%[46.1 µM] and HPGD block -5%.
For O=S(=O)(c1ccccc1)N1CCC2(CCCN(c3ccccn3)C2)CC1 the results were ALDH1A1 block inconclusive and HPGD block -29%.
Screening CN1CCN(C(=S)c2ccc(N(C)C)cc2)CC1 returned Tau ThT inhib -1%, Tau fibril FP 8%, Tau fluor cs -1%, ALDH1A1 block 28µM*, NPSR antagonist -24%[46.1 µM] and HPGD block 16µM*.
O=C(/C=C/c1ccc(N2CCCCC2)c([N+](=O)[O-])c1)c1ccc(O)cc1 was read as Tau ThT inhib 11µM*, Tau fibril FP inconclusive, Tau fluor cs 16µM*[quencher], ALDH1A1 block 25µM* and NPSR antagonist -42%.
Screening Cc1cccc(NC(=S)NNC(=O)c2csc3c2CCCC3)c1 returned Tau ThT inhib inconclusive, Tau fibril FP 7%, Tau fluor cs -28%, ALDH1A1 block inconclusive, NPSR antagonist -8%[46.1 µM] and HPGD block 1%.
Screening O=C(N/N=C/c1cc(Cl)cc([N+](=O)[O-])c1O)c1cc(-c2ccccn2)nc2ccccc12 returned Tau ThT inhib 8.9µM*, Tau fibril FP 5%, Tau fluor cs inconclusive and NPSR antagonist -6%.
For CCCCNC(=O)C(c1ccc(OCC(=O)OC)c(C(=O)OC)c1)N(CCc1ccccc1)C(=O)CCCCCN1C(=O)NC(c2ccc(-c3ccccc3)cc2)C(C(=O)OCc2ccccc2)=C1C (stereo not given) the results were Tau ThT inhib -7%, Tau fibril FP 11%, Tau fluor cs 3%, ALDH1A1 block 3%, NPSR antagonist 5% and HPGD block -8%.
For COc1ccc(S(=O)(=O)N2CCC(C(=O)Nc3ccccc3C)CC2)c2cccnc12 the results were Tau ThT inhib -12%, Tau fibril FP -3%, Tau fluor cs -15%, ALDH1A1 block 22µM*, NPSR antagonist -30%[46.1 µM] and HPGD block -18%.
